Bioassay records (PubChem BioAssay)
Pf Dd2 growth: qHTS Primary assay for Inhibitors of Plasmodium falciparum Dd2 growth in vitro. Potency, µM (titrated, usually from 28.9 µM), actives largely listed as inhibitors. 120,000 tested, 4.3% active. AID 1347417, 2020. P. falciparum Dd2 growth, SYBR Green, 72 h; active = well fitted inhibition curve with a large enough effect; also: nearly all actives have a fitted effect of over 65% in size
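Readout: SYBR Green fluorescence, 485 nm excitation, 535 nm emission, after ~16 h lysis at 37C. Before that, Dd2-infected red cells (2.5% hematocrit) grew 72 h with compound, 29 uM top final concentration.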
Numbers stand for hits; [ ] = remark or other dose. Only a selection was taken, and hits are over-represented in it overall.

How did O=C(c1cn(CCN2CCNCC2)nn1)N1C[C@@H]2CC[C@H](C1)N(CC1CC1)C2 do in these assays?
Pf Dd2 growth: inactive

What do the screens show for `N#Cc1ccc(CN2CCc3nc(C(=O)NCc4cccc(F)c4)oc3CC2)cc1`?
Pf Dd2 growth: inactive

How did O=C(NC1CC1)[C@@H]1C[C@H](Oc2ccccc2)CN1C(=O)Cc1ccccc1 do in these assays?
Pf Dd2 growth: inactive

Results for CN1CCCCCC(O)c2cc(C(=O)NC3CCCCC3)ccc21 (configuration not stated) ?
Pf Dd2 growth: inactive

What do the screens show for `CCCCSc1nc(-c2cccc(OC)c2)nc2c1Cc1c(CO)cnc(C)c1O2`?
Pf Dd2 growth: inactive

How did CSc1nn(CC(=O)Nc2ccccc2F)c(N)c1S(=O)(=O)c1ccccc1 do in these assays?
Pf Dd2 growth: inactive

What do the screens show for `CN(Cc1cccc(C(=O)Nc2cccc(C#N)c2)c1)CC1COCCO1` (configuration not stated)?
Pf Dd2 growth: inactive

How did COc1ccc(N2CCN(c3nc(C(=O)NCc4ccccc4C)cs3)CC2)cc1 do in these assays?
Pf Dd2 growth: 8.91µM

Results for c1ccc(CN2CCC(Oc3nccnc3N3CCc4ccccc43)C2)nc1 (configuration not stated) ?
Pf Dd2 growth: 4µM

Results for COc1ccc(N2CCN(C(=O)CCS(=O)(=O)c3cc(Br)cc4c3N(C(=O)C3CC3)CC4)CC2)cc1 ?
Pf Dd2 growth: 5µM

What do the screens show for `Cc1cnc(CCNC(=O)C2(c3ccccc3)CC2)n1C1CCCCCC1`?
Pf Dd2 growth: 2.2µM

What do the screens show for `COC[C@@H]1CN(C(=O)c2cncc(C)c2)C[C@H]1C(N)=O`?
Pf Dd2 growth: inactive

Results for CC(C)c1noc([C@@H]2C[C@@H](O)CN2Cc2ccc(S(C)(=O)=O)cc2)n1 ?
Pf Dd2 growth: inactive

What do the screens show for `Cc1ccc(-c2nnc(Nc3ccc(F)cc3)c3ccccc23)cc1S(=O)(=O)N1CCN(C)CC1`?
Pf Dd2 growth: 10µM

How did COc1ccc(-c2ccnc(N[C@H]3CO[C@H]4[C@@H]3OC[C@@H]4NC(=O)NCc3ccccc3)n2)cc1 do in these assays?
Pf Dd2 growth: 5.01µM

Results for Cc1ccc(-n2c(=O)c3cccnc3n2CC(=O)Nc2cc(C)cc(C)c2)cc1 ?
Pf Dd2 growth: inactive

What do the screens show for `Cc1cc(F)ccc1OCC(=O)c1ccc2c(c1)N(C(C)C(=O)NCc1ccc(F)cc1)C(=O)CO2` (configuration not stated)?
Pf Dd2 growth: inactive

How did COc1cc(C2c3c(-c4cc(C)ccc4O)n[nH]c3C(=O)N2Cc2cccnc2)cc(OC)c1OC (configuration not stated) do in these assays?
Pf Dd2 growth: inactive

Results for COc1ccc2[nH]cc(CCNC(=O)Nc3ccc(F)cc3)c2c1 ?
Pf Dd2 growth: inactive

Results for COc1ccc(-c2nc3c(c(=O)[nH]2)CCN(C(=O)NCC2CCCO2)C3)cc1 (configuration not stated) ?
Pf Dd2 growth: inactive

How did CCOC(=O)C1(Cc2ccccc2Cl)CCN(S(=O)(=O)c2ccccc2)CC1 do in these assays?
Pf Dd2 growth: inactive

What do the screens show for `O=C(c1ccncc1)N1CC[C@](O)(c2ccccc2)[C@H](N2CCCC2)C1`?
Pf Dd2 growth: inactive[5.79 µM]

What do the screens show for `Cc1cccc(CC(=O)N2CCCCCC2c2nnc(-c3ccccc3)o2)c1` (configuration not stated)?
Pf Dd2 growth: inactive

What do the screens show for `CCn1c(C2CCCN(C(=O)Cc3c[nH]c(=O)n(C)c3=O)C2)nn(C)c1=O` (configuration not stated)?
Pf Dd2 growth: inactive

Results for Cc1ccc(S(=O)(=O)C(CNC(=O)Cc2ccc(Cl)cc2)c2cccs2)cc1 (configuration not stated) ?
Pf Dd2 growth: inactive

How did O=C(COc1ccc(F)cc1)N1CC2CC(C1)[C@H]1CCCC(=O)N1C2 (some centres not stated) do in these assays?
Pf Dd2 growth: inactive

What do the screens show for `CC(C)c1ccc(NS(=O)(=O)c2cc(Br)cc3c2N(C(=O)C2CC2)CC3)cc1`?
Pf Dd2 growth: inactive

Results for CCOc1ccccc1NC(=O)N1c2ccccc2Sc2ccccc21 ?
Pf Dd2 growth: 13µM

What do the screens show for `CNC(=O)[C@@H]1CCCC[C@@H]1c1nc(-c2ccncc2)nn1CCO`?
Pf Dd2 growth: inactive

Results for COc1cccc(CNCCSc2nnnn2C)c1OCc1ccc(F)cc1 ?
Pf Dd2 growth: inactive
